# Potency and affinity values are given separately. Active and inactive are the calls of the source.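 How the source made its calls: active means in all runs, an absorbance decrease of 25% or more of the average positive control decrease; inconclusive means runs conflict, with both active and inactive results; inactive means all runs inactive, opposite-direction effects included.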
# Target: Protein disulfide-isomerase A6 (Homo sapiens) (UniProt Q15084)
# Assay: inhibitors of ERp5-mediated insulin aggregation, dose response, biochemical, turbidity, absorbance 650 nm, cherry-picked samples (AID 720566);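 further: negative values mean less insulin aggregation so ERp5 inhibition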
# Sequence of Protein disulfide-isomerase A6 (Homo sapiens) (Q15084 whole entry, looked up): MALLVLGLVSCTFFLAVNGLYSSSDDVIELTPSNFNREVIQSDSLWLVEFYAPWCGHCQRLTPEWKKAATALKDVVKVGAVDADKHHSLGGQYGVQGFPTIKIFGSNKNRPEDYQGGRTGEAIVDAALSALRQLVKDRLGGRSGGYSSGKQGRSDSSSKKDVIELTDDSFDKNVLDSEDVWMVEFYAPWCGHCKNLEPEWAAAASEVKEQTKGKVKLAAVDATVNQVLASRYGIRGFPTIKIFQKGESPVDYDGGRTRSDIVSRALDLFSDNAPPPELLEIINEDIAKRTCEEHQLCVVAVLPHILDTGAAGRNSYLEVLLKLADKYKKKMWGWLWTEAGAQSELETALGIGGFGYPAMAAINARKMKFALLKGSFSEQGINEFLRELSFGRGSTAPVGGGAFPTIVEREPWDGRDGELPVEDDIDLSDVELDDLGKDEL
row,SMILES,outcome
1,CC(=O)Nc1ccc2c(c1)C(=O)N(C)[C@H]1CC[C@@H](CC(=O)NCC3CC3)O[C@H]1CO2,inactive
2,COc1ccc(S(=O)(=O)Nc2ccc3c(c2)CC(=O)N([C@H](C)CO)C[C@H](C)[C@H](CN(C)C(=O)Nc2ccccc2)O3)cc1,inactive
3,COC(=O)C[C@H]1C[C@H]2c3cc(NC(=O)Cc4ccncc4)ccc3O[C@H]2[C@H](CO)O1,inactive
4,Cc1ccc(S(=O)(=O)N(C)C)cc1NC(=O)COC(=O)C1(c2ccccc2)CC1,inactive
5,COc1ccc(-c2csc(NC(=O)C3CCN(C(=O)c4ccc(F)cc4)CC3)n2)cc1OC,inactive
6,Cc1noc(C)c1S(=O)(=O)Nc1cccc2c1O[C@H](CN(C)C(=O)Nc1ccc(C(F)(F)F)cc1)[C@H](C)CN([C@@H](C)CO)C2=O,inactive
7,CC(=O)Nc1ccc2c(c1)C(=O)N(C)[C@H]1CC[C@H](CC(=O)NCC3CC3)O[C@@H]1CO2,inactive
8,CCN(CC)S(=O)(=O)c1ccc2c(c1)N(CC(=O)NCCN1CCOCC1)C(=O)CO2,inactive
9,COCCNC(=O)C[C@@H]1C[C@H]2c3cc(NC(=O)NC4CCCC4)ccc3O[C@H]2[C@@H](CO)O1,inactive
10,O=C1[C@@H](c2ccccc2)CC[C@@H]2C=CC[C@H]3CCN1[C@@H]32,inactive
11,Cc1cc(Br)cc(Br)c1OCC(=O)NNC(=O)CCC(=O)NCc1ccccc1,inactive
12,C[C@@H]1CN([C@@H](C)CO)C(=O)c2cc(NS(=O)(=O)c3ccccc3)ccc2O[C@H]1CN(C)C(=O)Nc1ccc2c(c1)OCO2,inactive
13,C[C@H](O)C#Cc1cnc2c(c1)C(=O)N([C@@H](C)CO)C[C@H](C)[C@H](CN(C)CC1CCCCC1)O2,inactive
14,C[C@@H]1CN([C@@H](C)CO)C(=O)c2cccc(NS(=O)(=O)c3ccc(F)cc3)c2O[C@H]1CN(C)S(=O)(=O)c1ccccc1,inactive
15,COCC#Cc1cnc2c(c1)C(=O)N([C@H](C)CO)C[C@@H](C)[C@H](CN(C)C(=O)NC1CCCC1)O2,inactive
16,O=C(C[C@H]1C[C@@H]2c3cc(NC(=O)C4CCC4)ccc3O[C@@H]2[C@H](CO)O1)NCC(F)(F)F,inactive

row,SMILES,outcome
1,C[C@@H]1CN([C@H](C)CO)C(=O)c2cc(NC(=O)Nc3ccc(C(F)(F)F)cc3)ccc2O[C@@H]1CN(C)S(=O)(=O)c1ccc(F)cc1,inactive
2,CN1CCN(C(=O)C[C@@H]2C[C@@H]3c4cc(NC(=O)C5CCOCC5)ccc4O[C@@H]3[C@H](CO)O2)CC1,inactive
3,COC(=O)C[C@@H]1C[C@@H]2c3cc(NC(=O)Cc4ccncc4)ccc3O[C@@H]2[C@H](CO)O1,inactive
4,C/C=C/c1ccc2c(c1)O[C@@H](CN(C)S(C)(=O)=O)[C@H](C)CN([C@H](C)CO)S2(=O)=O,inactive
5,COc1ccc2c3c(n(C)c2c1)[C@H](CO)N(S(C)(=O)=O)CC31CCN(CC2CCCC2)CC1,inactive
6,CCN(c1ccccc1)S(=O)(=O)c1ccc(OC)c(NC(=O)c2c(C)noc2C)c1,inactive
7,COCC(=O)N(C)C[C@H]1Oc2cc(C#CC(C)(C)O)ccc2S(=O)(=O)N([C@@H](C)CO)C[C@@H]1C,inactive
8,Cc1ccc(S(=O)(=O)N(CC(O)CN2CCOCC2)c2cccc([N+](=O)[O-])c2)cc1 (configuration not stated),inactive
9,COc1ccc2c3c([nH]c2c1)[C@H](CO)N(C(=O)CN(C)C)CC31CCN(CC2CCCC2)CC1,inactive
10,C[C@@H]1CCCCO[C@@H](CN(C)C(=O)CCC(F)(F)F)[C@@H](C)CN([C@@H](C)CO)C(=O)c2cc(NS(=O)(=O)c3ccc(Cl)cc3)ccc2O1,inactive
11,C[C@H](CO)N1C[C@H](C)[C@@H](CN(C)S(=O)(=O)c2ccc(Oc3ccccc3)cc2)OCc2cnnn2CCCC1=O,inactive
12,C[C@H](CO)N1C[C@H](C)[C@H](CN(C)S(=O)(=O)c2cn(C)cn2)Oc2ncc(C#Cc3ccccc3)cc2C1=O,inactive
13,CCCNC(=O)C[C@H]1CC[C@@H]2[C@@H](COc3ccc(NC(=O)c4ccccc4)cc3C(=O)N2C)O1,inactive
14,CC(C)C(NC(=O)c1ccc(F)cc1)C(=O)N1CCOCC1 (configuration not stated),inactive
15,C[C@H]1CN([C@@H](C)CO)C(=O)Cc2cc(NC(=O)Nc3cccc4ccccc34)ccc2O[C@H]1CN(C)Cc1ccc(C(F)(F)F)cc1,inactive
16,C[C@H]1CN([C@@H](C)CO)C(=O)c2cccc(NC(=O)Nc3cccc4ccccc34)c2O[C@@H]1CN(C)C(=O)Nc1ccc(C(F)(F)F)cc1,inactive
